The text below walks through data of PubChem BioAssay AID624430 (Broad Institute, 2012).

Molecules are shown by their SMILES. Results with a measured potency or affinity are listed apart. Calls of active or inactive are those of the source.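 How the source made its calls: active means compound whose falling signal curve reaches half its effect at no more than twice the top valid dose; inconclusive means flat curve with 30 to 70% inhibition, or poor fit; inactive means the rest.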

This assay can be described thus: inhibitors of TRPM1-promoter reporter in SK-MEL-5 – cell-based, luciferase, dry powder, set 8, MITF inhibitor project, dose response (AID 624430). Conditions: SK-MEL-5 TRPM1 promoter luciferase reporter, 24 h; series mostly up to 35 µM. (A reporter such as luciferase makes a cellular process visible.)
For `O=C1C=C(NC2CCCCC2)C(=O)c2ccccc21`, the compound was called inactive. For `Cc1ccc(NC2=CC(=O)c3ccccc3C2=O)cc1C` the value was “inactive”; for `O=C1C=C(Nc2ccc(F)cc2)C(=O)c2ccccc21`, “inactive”; for `COc1ccc(NC2=CC(=O)c3ccccc3C2=O)cc1`, “inactive”.

As to `O=C1C=C(NCc2ccccc2)C(=O)c2ccccc21`, the call was inactive. With `CC1=C(N)C(=O)c2ccccc2C1=O`, the result was inactive. In the case of `O=C1C=C(Nc2ccc3ccccc3c2)C(=O)c2ccccc21`, the compound was classed as inactive.
